Screening results deposited in PubChem by Johns Hopkins Ion Channel Center.
Most compounds without a hit are left out; they make up all but 1.6% or so of the library.
KCNQ2 inh: inhibitors of rat KCNQ2 potassium channel | hit rate 1.1% among 310,000 | B-score at 10 µM | O88943 | AID 2156 | CHO-K1 KCNQ2, FluxOR thallium flux, 20 min; stronger effect = lower value;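 active means fluorescence ratio B-score at most minus 3 library SDs, with starting brightness B-score within 2 library SDs, cut at about -5.5 in these data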
Target sequence (O88943 whole entry, looked up): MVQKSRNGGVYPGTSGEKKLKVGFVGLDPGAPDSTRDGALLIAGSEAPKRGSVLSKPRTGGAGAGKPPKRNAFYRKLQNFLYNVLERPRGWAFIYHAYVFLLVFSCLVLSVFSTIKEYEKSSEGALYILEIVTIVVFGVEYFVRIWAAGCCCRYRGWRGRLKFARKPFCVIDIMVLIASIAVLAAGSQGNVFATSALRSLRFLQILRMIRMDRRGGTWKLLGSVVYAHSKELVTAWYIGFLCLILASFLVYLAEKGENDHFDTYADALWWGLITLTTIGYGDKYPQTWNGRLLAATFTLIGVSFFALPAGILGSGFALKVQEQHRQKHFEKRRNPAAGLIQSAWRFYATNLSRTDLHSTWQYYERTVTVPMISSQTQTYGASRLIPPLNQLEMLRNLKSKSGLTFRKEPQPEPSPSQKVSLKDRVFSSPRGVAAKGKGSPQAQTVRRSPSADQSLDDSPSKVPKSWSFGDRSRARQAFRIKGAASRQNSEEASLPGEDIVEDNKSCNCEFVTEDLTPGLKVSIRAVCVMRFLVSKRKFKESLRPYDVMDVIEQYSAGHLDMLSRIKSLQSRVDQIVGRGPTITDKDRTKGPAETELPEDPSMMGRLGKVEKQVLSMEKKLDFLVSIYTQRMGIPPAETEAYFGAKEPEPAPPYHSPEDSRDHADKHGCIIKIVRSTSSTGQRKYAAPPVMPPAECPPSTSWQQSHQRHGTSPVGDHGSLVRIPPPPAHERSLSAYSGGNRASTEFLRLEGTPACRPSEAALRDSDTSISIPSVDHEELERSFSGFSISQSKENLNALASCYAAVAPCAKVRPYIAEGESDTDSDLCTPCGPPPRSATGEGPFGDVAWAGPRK
KCNQ2 pot: KCNQ2 (rat) channel potentiation. O88943. CHO-K1 KCNQ2, FluxOR thallium flux fluorescence; stronger effect = higher value. B-score at 10 µM. hit rate 0.54% among 310,000. AID 2239;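 active means fluorescence ratio B-score at least 3 SD of library B-scores, with initial fluorescence B-score within 3 of them, cut at about 5.3 in these data; same plate scores as AID 2156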;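 further: B-score of peak minus minimum over baseline fluorescence ratio after K+ and Tl+ stimulus; positive B-score means potentiation of KCNQ2 with more thallium influx and brighter signal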
Active calls of the source: *.

Results for CCn1c2ccccc2c2cc(NC(=O)C(C)Oc3ccc(OC)cc3)ccc21 (centres undefined) ?
KCNQ2 inh: -6.17*; KCNQ2 pot: -6.17

How did O=C(CNc1cccc(S(=O)(=O)N2CCOCC2)c1)N1CCc2ccccc21 do in these assays?
KCNQ2 inh: inactive

How did COc1ccc(/C=C2/SC(=O)NC2=O)cc1 do in these assays?
KCNQ2 inh: inactive

How did CCOC(=O)CC1(NC(=O)C2CCC(=O)N(CCc3ccccc3)C2)CCCCC1 (centres undefined) do in these assays?
KCNQ2 inh: -6.35*; KCNQ2 pot: -6.35

Results for O=c1[nH]cnc2scc(-c3ccccc3)c12 ?
KCNQ2 inh: inactive

Results for CCOC(=O)C1CCN(C(c2cc3c(C)ccc(C)c3[nH]c2=O)c2nnnn2C2CCCCC2)CC1 (centres undefined) ?
KCNQ2 inh: inactive

What do the screens show for `CCN(CC)CCNc1ncnc2c1[nH]c1ccc(OC)cc12`?
KCNQ2 inh: inactive; KCNQ2 pot: 1.69

What do the screens show for `O=C(Cn1cnc2c(nnn2Cc2ccc(F)cc2)c1=O)Nc1ccccc1`?
KCNQ2 inh: inactive; KCNQ2 pot: 0.04

How did C=CCN(CC=C)CCOc1ccc2ccccc2c1 do in these assays?
KCNQ2 inh: inactive

What do the screens show for `CCN(CC)C(=O)N1CCc2ccccc2C1CN1C(=O)c2ccccc2C1=O` (centres undefined)?
KCNQ2 inh: -6.18*; KCNQ2 pot: -6.18

What do the screens show for `CCCc1cc(C(=O)N2CCCC(Nc3ccc(C)c(C)c3)C2)n(C)n1` (centres undefined)?
KCNQ2 inh: inactive

Results for COc1cc(-c2nnc(SC/C=C/c3ccccc3)n2N)cc(OC)c1OC ?
KCNQ2 inh: -5.87*; KCNQ2 pot: -5.87

What do the screens show for `Cc1cc(C)n(-c2nc3ccccc3nc2N2CCN(S(=O)(=O)c3ccc(F)c(C)c3)CC2)n1`?
KCNQ2 inh: inactive

What do the screens show for `Cc1[nH]n(-c2ncc(-c3ccccc3)s2)c(=O)c1C(c1ccc(Cl)cc1)C(C#N)C#N` (centres undefined)?
KCNQ2 inh: -7.16*; KCNQ2 pot: -7.16

What do the screens show for `COc1ccc(CCNc2cc(C)nc3c(-c4ccccc4)cnn23)cc1OC`?
KCNQ2 inh: inactive

What do the screens show for `N#Cc1c(NC(=O)c2cccc(S(=O)(=O)Nc3ccc(C(=O)O)cc3)c2)sc2c1CCCC2`?
KCNQ2 inh: inactive; KCNQ2 pot: 4.47

How did CCOC(=O)c1sc(NN=C(C(=O)OC)C(=O)OC)c(C(=O)OCC)c1C do in these assays?
KCNQ2 inh: inactive; KCNQ2 pot: 5.69*

Results for Cc1nnnn1/C(=C\c1ccccc1)C(=O)OCC(=O)NC(C)(C)C ?
KCNQ2 inh: inactive

Results for Cc1ccc(NC(=O)CSc2nc3ccccc3c(=O)n2CCCC(=O)NCCCN2CCOCC2)cc1 ?
KCNQ2 inh: inactive

What do the screens show for `CN1CCCCc2c1[nH]c1ccccc1c2=O`?
KCNQ2 inh: inactive; KCNQ2 pot: 1.26

Results for Cc1ccccc1NC(=O)c1cccc2c1C(=O)N(C1CCCCC1)C2 ?
KCNQ2 inh: inactive

What do the screens show for `COc1ccc(C(CNC(=O)COc2ccc(Cl)c(C)c2)N2CCCCC2)cc1` (centres undefined)?
KCNQ2 inh: -5.92*; KCNQ2 pot: -5.92

Results for CN1CCN(C(CNC(=O)c2ccc(Br)o2)c2ccc(F)cc2)CC1 (centres undefined) ?
KCNQ2 inh: inactive; KCNQ2 pot: 2.15

How did CNCc1cc(Br)c(OCC(=O)Nc2ccccc2OC)c(OC)c1 do in these assays?
KCNQ2 inh: inactive; KCNQ2 pot: 0.95

How did Cn1c(SCc2cccc(F)c2)nnc1-c1ccncc1 do in these assays?
KCNQ2 inh: inactive; KCNQ2 pot: 0.12

How did CC(=O)c1c(C)nc2ccc(Br)cc2c1-c1ccccc1 do in these assays?
KCNQ2 inh: -7.79*; KCNQ2 pot: -7.79

Results for O=C(NCCN1CCOCC1)c1ccc(NS(=O)(=O)c2cccc([N+](=O)[O-])c2)cc1 ?
KCNQ2 inh: inactive

How did Cc1ccc(C(=O)NCC(C)NC(=O)c2ccc(C)c(C)c2)cc1C (centres undefined) do in these assays?
KCNQ2 inh: inactive; KCNQ2 pot: 0.05

Results for CCOC(=O)c1c(N)sc2c1CCC(C)C2 (centres undefined) ?
KCNQ2 inh: inactive; KCNQ2 pot: 0.04

What do the screens show for `Nc1ccc2nc(-c3ccc(Cl)cc3)[nH]c2c1`?
KCNQ2 inh: inactive; KCNQ2 pot: 0.01

How did CC(C)OP(=O)(c1ccc(N(C)C)cc1)C(O)c1cccnc1 (centres undefined) do in these assays?
KCNQ2 inh: inactive

Results for O=C(COC(=O)c1oc2ccccc2c1CSc1ccc(Cl)cc1)NC1CCCC1 ?
KCNQ2 inh: -6.43*; KCNQ2 pot: -6.43

What do the screens show for `CCOc1ccccc1NC(=O)c1cccc2c1C(=O)N(C1CCCCC1)C2`?
KCNQ2 inh: -6.33*; KCNQ2 pot: -6.33

How did N=c1n(CCN2CCCC2)c2ccccc2n1CC(O)c1ccco1 (centres undefined) do in these assays?
KCNQ2 inh: inactive; KCNQ2 pot: 0.01

What do the screens show for `NC(=O)c1cccc2c3c([nH]c12)CCCC3`?
KCNQ2 inh: inactive; KCNQ2 pot: 2.92
